Compound activity as filed in PubChem.
AmpC no deterg: blocks E. coli AmpC beta-lactamase in detergent-free assay; Potency, µM (doses to about 57.1 µM), for the others: at the highest dose activity change, negative = inhibition, most hits filed as inhibitors; AmpC nitrocefin hydrolysis, absorbance 480 nm, 0.0001% Triton; 330,000 compounds, 0.52% hits; P00811;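 also: potency is read from the fitted curve at half-maximal effect; plate controls were no compound for no effect and no enzyme for full effect; nearly all actives have a fitted effect of over 20% in size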
Target sequence (P00811 whole entry, looked up): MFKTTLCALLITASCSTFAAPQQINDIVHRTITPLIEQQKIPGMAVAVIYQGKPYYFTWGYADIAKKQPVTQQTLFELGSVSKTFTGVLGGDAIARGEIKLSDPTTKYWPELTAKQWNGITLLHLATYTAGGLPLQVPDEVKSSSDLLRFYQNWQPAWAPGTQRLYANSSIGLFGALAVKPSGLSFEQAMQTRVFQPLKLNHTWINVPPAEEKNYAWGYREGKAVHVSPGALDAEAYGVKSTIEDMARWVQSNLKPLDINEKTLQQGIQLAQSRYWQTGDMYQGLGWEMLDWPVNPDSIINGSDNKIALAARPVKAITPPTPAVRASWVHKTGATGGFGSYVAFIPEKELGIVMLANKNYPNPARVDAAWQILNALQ
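AmpC (5.3 nM in the dispensed reagent) in 20 mM phosphate pH 7.0 with 0.01% (detergent screen) or 0.0001% Triton X-100 was preincubated with compounds for 15 min at room temperature. Nitrocefin was then added from an 800 uM solution, and hydrolysis was followed at 480 nm.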
CHX counter: counter-screen for Shiga toxin inhibitors: cycloheximide protein synthesis inhibition; max response, %; 300,000 compounds, 12% hits; cell reporter, cycloheximide protein synthesis inhibition counterscreen; AID 2314; in the data active = max response mostly above about 13%, no sharp cut-off; inactive = mostly below about 14%; also: read at 38.3 µM for the half of the compounds with a filed dose; 0% is about no effect
AmpC detergent: AmpC beta-lactamase inhibition with detergent present. P00811. AmpC hydrolysis of nitrocefin, absorbance 480 nm, 0.01% Triton. AID 485294. 370,000 compounds, 0.041% hits. Potency, µM (titrated, usually from 114 µM), without a hit: top-dose activity change, negative = inhibition, most hits filed as inhibitors;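 also: potency is read from the fitted curve at half-maximal effect; 0% = no-compound wells and -100% = no-enzyme wells; nearly all actives have a fitted effect of over 25% in size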
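20 mM phosphate pH 7.0 + 0.01% (detergent screen) or 0.0001% Triton X-100; 5.3 nM AmpC reagent; cpd preinc 15 min RT; nitrocefin (800 uM stock) to start; A480 q20 s × 4 min; Activity was normalised to no-enzyme and no-compound control wells.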
SARS PLpro yeast: inhibitors of SARS-CoV papain-like protease in yeast | S. cerevisiae expressing SARS-CoV PLpro, growth rescue | Potency, µM (top dose mostly 32.9 µM), for inactives: top-dose activity, positive = growth rescue, most hits filed as activators | 330,000 compounds, 0.19% hits | AID 485353; calls by dose curve; also: potency is read from the fitted curve at half-maximal effect; 0% is about no effect; nearly all actives have a fitted effect of over 55% in size
Shiga inhibitor: Shiga toxin inhibition | inhibition, % at 38.7 µM | Vero cells, Shiga toxin protein synthesis inhibition reporter | AID 2315 | 290,000 compounds, 9.2% hits; in the data active = inhibition mostly above about 28%, no sharp cut-off; inactive = mostly below about 43%; also: 0% is about no effect
AMA1-RON2 inh: disrupts binding of P. falciparum AMA1 to RON2; 360,000 compounds, 0.2% hits; Potency, µM (doses to about 58.2 µM), for inactives: top-dose activity change, negative = inhibition, most hits filed as inhibitors; AlphaScreen AMA1-biotinylated RON2 peptide binding;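 also: potency is read from the fitted curve at half-maximal effect; 0% = vehicle wells and -100% = peptide control; nearly all actives have a fitted effect of over 45% in size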
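AMA1 (3D7) with his tag at 25 nM final met compounds first, then biotinylated RON2 peptide at 25 nM; detection used donor plus acceptor beads, 10 µg/mL apiece, read by AlphaScreen after 30 min at room temperature.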
Starred values were filed as active, the others as inactive; ? = inconclusive; · = no result given; [ ] = remark or other dose. The full list was thinned out, with hits kept by preference. Unless noted, calls follow the shape of the dose curve; as a rule, active = well fitted curve in the direction sought with a large enough effect; inconclusive = small, poorly fitted or top-dose-only effect, or another doubt; inactive = no such curve, though single readings can be large; an effect the other way counts as inactive or inconclusive.

SMILES	AmpC no deterg	CHX counter	AmpC detergent	SARS PLpro yeast	Shiga inhibitor	AMA1-RON2 inh
NC(=O)c1ccsc1NC(=O)COC(=O)CCc1ccccc1	·	·	·	·	·	48%
Cn1c2ccccc2c2cc([N+](=O)[O-])ccc21	-21%	-2	1%	-1%	26	-15%
CC12CCC(C(=O)N(CSC(=S)N/N=C\c3ccccc3)C1=O)C2(C)C (configuration not stated)	-54%	1	?	10µM*	16	77%
O=C(Nc1ncccc1Cl)c1cc2ccccc2o1	-8%	30*	-4%	-2%	73*	-1%
Nc1nc(-c2ccccc2)[nH]c(=O)c1N	-14%	26*	6%	4%	30*	15%
C=CCn1c(O)c(CN2CCOCC2)c(C)c(C#N)c1=O	-19%	30*	?	3%	91*	15%
CCC(O)C(C)(C)C (configuration not stated)	1%	·	5%	-12%	·	14%
CC(C)CCNC(=O)COc1ccc2c(c1)C(=O)CC(C)(C)O2	-2%	17*	-13%	1%	87*	2%
O=C(Cc1ccc([N+](=O)[O-])cc1)c1c(O)cc(O)cc1O	-47%	16*	1%	0%	19	-1%
CSCC(=O)N1CCc2ccc(NC(=O)c3ccccc3Cl)cc2C1	-15%	28*	-12%	-2%	·	1%
CN1c2ccc([N+](=O)[O-])cc2N(C)C1(C)c1ccccc1 (configuration not stated)	-39%	-2	1%	1%	-9	13µM*
Cc1nc(SCC(=O)Nc2ccc(OCc3ccccc3)cc2)n[nH]1	-14%	24*	-7%	0%	58*	-3%
Cc1ccc(Nc2nc(N)nc(CSCCO)n2)cc1	-28%	31*	-14%	1%	60*	?
Nc1cccc(Oc2ccc3c(c2)C(=O)N(CC2CCCO2)C3=O)c1 (configuration not stated)	0%	35*	-6%	1%	82*	-7%
Cc1cc(-c2cc(N)n(-c3ccccc3)n2)c(C)n1C1CCCC1	23%	36*	-2%	1%	40*	5%
Cc1cc(C(F)F)n2ncc(C(=O)O)c2n1	-10%	11	1%	1%	-10	-2%
COc1ccccc1OCc1cc(C(=O)N2CCCC(OCc3cccnc3)C2)no1 (configuration not stated)	63%	58*	-2%	·	96*	-8%
Cc1ccnc(NC(=O)CNC(=O)C23CC4CC(CC(C4)C2)C3)c1	?	·	?	0%	·	-13%
C[C@@H]1CN([C@H](C)CO)C(=O)CCCn2nncc2CO[C@H]1CN(C)S(=O)(=O)c1ccc(Oc2ccccc2)nc1	·	·	·	·	·	-2%
COCCOCCn1c(/C=C/c2ccccc2)nc2ccccc21	28%	20*	1%	-2%	28	7%
Cc1cc(O)cc(O)c1C(=O)Cc1ccccc1	-26%	9	-14%	-2%	17	-8%
Cc1cc(=O)[nH]c(Nc2ccc(N(C)C)cc2)n1	-6%	1	1%	-4%	-1	-9%
COc1ccc(-c2cc(=O)c3c(O)cc(O)cc3o2)cc1	-35%	·	-6%	·	·	0%
CC(NS(=O)(=O)c1ccc(CCC(=O)NCc2ccco2)cc1)c1ccccc1 (configuration not stated)	-28%	0	-3%	10%	-5	5%
CC1(CC(=O)Nc2ccccc2)NC(=S)N(c2ccccc2)N1 (configuration not stated)	-32%	24*	-3%	1%	44*	66%
Cc1cc(=O)n2[nH]c(N)c(N=Nc3ccccc3)c2n1	-24%	-3	?	0%	13	0%
COc1ccccc1C(=O)NC(=S)Nc1cccnc1Cl	-16%	18*	5%	-23%	24	-13%
